The list is not random: actives were taken first. Their share in the collection is about 2.5%.
ASK1 inh = ASK1 kinase inhibitors, primary screen, biochemical, AlphaScreen | inhibition, % at 7.44 µM | Mitogen-activated protein kinase kinase kinase 5 (Homo sapiens), Q99683 | AlphaScreen MKK6 phosphorylation by ASK1, luminescence | hit rate 0.99% among 22,000; in the data active means inhibition above about 35%;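 further: 0% = median of compound wells and 100% = no enzyme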
ULK1 inh = ULK1 kinase inhibitors, primary screen, biochemical, AlphaScreen; inhibition, % at 5.96 µM; hit rate 1.9% among 30,000; AlphaScreen Atg13 phosphorylation by ULK1, luminescence; Serine/threonine-protein kinase ULK1 (Homo sapiens), O75385; in the data active means inhibition above about 43%;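 further: 0% = median of compound wells and 100% = no enzyme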
Numbers without * were called inactive; . = no result shown; ! = a repeat was not active.

SMILES	ASK1 inh	ULK1 inh
COc1cc(Nc2nc(NC3CC3)c3[nH]cnc3n2)cc(OC)c1OC	-6	62*
COc1cccc(CCNC(=O)c2ccc3c(c2)CC(c2nc4ccc(-c5ccnc(N)n5)cc4[nH]2)CO3)c1 (stereo unspecified)	-15	29
FC(F)(F)c1ccc(Cn2cnc3c(Nc4ccccc4)nc(NC4CCN(Cc5ccccc5)CC4)nc32)cc1	3	-4
O=C(NC1CC1)c1csc(Nc2ncccn2)n1	-13	14
O=C1CCCN1CCCNc1nc(Nc2ccc(C(F)(F)F)cc2)nc2nc[nH]c12	8	53*
CN(C)c1ccc(C(=C2C=CC(=[N+](C)C)C=C2)c2ccc(N(C)C)cc2)cc1	.	80*
CNC(=O)c1ccccc1Nc1cc(Nc2ccc(N3CCOCC3)cc2)ncc1C(N)=O	-12	85*
CC(=O)c1cccc(-c2cc(NCCc3ccc(O)cc3)nc(N)n2)c1	-6	-3
CC(=O)Nc1ccc(Nc2cc(Nc3ccncc3)ncn2)cc1	-2	79*
COc1cc(Nc2cccc(C(=O)NCCN3CCOCC3)c2)cc(OC)c1OC	-6	-12
COc1ccc(-c2cnc(SCC(=O)Nc3ccc(Cl)cc3)n2C)cc1	.	-3
c1ccc(-c2cc(NCCCN3CCOCC3)nc(-c3cccnc3)n2)cc1	.	-8
COc1cc2nc(Nc3ccncn3)nc(Nc3ccc(N4CCOCC4)cc3)c2cc1OC	22	-26
Clc1cnc(Nc2ccc(-n3cnc(N4CCOCC4)n3)cc2)nc1-c1ccno1	-29	7
Cc1ccc(-c2ncn(-c3ccc(Nc4ncc(Cl)c(-c5cnn(C)c5)n4)cc3)n2)cn1	16	7
Cc1ncn(-c2ccc(Nc3ncc4cccc(-c5ccc(N6CCOCC6)nc5)c4n3)cc2)n1	5	24
c1ccc(Nc2nc(NC3CC3)c3[nH]cnc3n2)nc1	-10	-9
COc1cnc(Nc2ccc(N3CCOCC3)cc2)nc1Nc1ccccc1C(N)=O	-83	85*
Cn1nccc1Nc1ccc(-n2cc(CC(=O)Nc3ccc4c(c3)OCO4)c3ccccc32)nn1	21	30
CC(C)n1cnc2c(Nc3ccc(N4CCOCC4)cc3)nc(Nc3ncccn3)nc21	-13	16
COc1ccc(-c2cncc(C(=O)NC3CC3)c2)cc1	4	-2
COc1cc(Nc2ncc(C)c(NC3CC3)n2)cc(OC)c1OC	20	65*
CNC(=O)c1cc(F)ccc1Nc1cc(Nc2ccc(N3CCCC3=O)cc2)ncc1C(F)(F)F	12	73*
Cn1cc(-c2ccc3cnc(Nc4ccc(-n5cnc(N6CCOCC6)n5)cc4)nc3c2C2CC2)cn1	-91	41
O=C1CCCN1CCCNc1nc(NCCCN2CCCC2=O)c2[nH]cnc2n1	0	-2
SMILES	ASK1 inh	ULK1 inh
C=CCOCCOc1cc(-c2cn[nH]c2)ccc1NC(=O)C1COc2ccc(OC)cc2C1 (stereo unspecified)	69*	18
O=C(Cn1c(CO)cnc1SCc1ccc(Br)cc1)NC1CC1	.	10
CC(=O)c1cccc(-c2nc(NCc3cccnc3)c3[nH]cnc3n2)c1	-1	54*
Cn1cc(-c2nc(Nc3ccc(-n4cnc(N5CCC(O)CC5)n4)cc3)ncc2F)cn1	-40	58*
c1ccc(CNc2cc(Nc3ccncc3)ncn2)cc1	-16	20
Cc1cnc(Nc2cccc(N(C)C)c2)nc1NC1CC1	8	46*
Nc1nc(N2CCN(Cc3ccc4c(c3)OCO4)CC2)nc2nc[nH]c12	2	10
Cc1ncn(-c2ccc(Nc3nccc(-c4ccc(C#N)c(N5CCC(O)CC5)c4)n3)cc2)n1	-6	-1
OCC1CCCN1c1nc(Nc2ccc(N3CCOCC3)cc2)c2ncn(-c3ccsc3)c2n1 (stereo unspecified)	16	11
CCCNC(=O)c1ccc(Cl)cc1Cl	.	6
Cc1cc(-c2ccc(N=Nc3ccc4c(S(=O)(=O)O)cc(S(=O)(=O)O)c(N)c4c3O)c(C)c2)ccc1N=Nc1ccc2c(S(=O)(=O)O)cc(S(=O)(=O)O)c(N)c2c1O	.	57*
Cc1c[nH]c(=O)c2cccc(NC3CCN(C(=O)C(N)c4ccc(Br)cc4)CC3)c12 (stereo unspecified)	11	14
Nc1nc(NCCO)cc(N2CCC(N3CCOCC3)CC2)n1	-8	4
COc1cc(N2CCOCC2)ccc1Nc1cc(Nc2ccccc2C(N)=O)c(C)cn1	0	31
c1ccc(Nc2cc(Nc3ccncn3)ncn2)cc1	-13	46*
Cc1cc(Nc2nccc(-c3cc(C#N)cc(N4CCOCC4)c3)n2)ccc1N1CCOCC1	18	14
O=C1CCCN1CCCNc1nc(-c2ccc(N3CCOCC3)nc2)nc2c1ncn2-c1ccsc1	-1	-12
CCOCCOc1ccccc1C(N)=O	.	8
COc1cc(Nc2nc(-c3cccc(C(C)=O)c3)nc3c2ncn3CCN2CCCC2=O)cc(OC)c1OC	-9	-8
COc1ccc(-c2nc(NCCc3ccc(O)cc3)c3ncn(-c4ccsc4)c3n2)cc1	3	-55
COc1cc(NC(=O)c2cc(NCCCN3CCCC3=O)nc3ccccc23)cc(OC)c1OC	-2	-6
CNC(=O)c1cc(F)c(F)cc1Nc1cc(Nc2ccc(N3CCOCC3)cc2OC)ncc1C(F)(F)F	8	69*

Source: PubChem (The Scripps Research Institute Molecular Screening Center)
